# From article PMC7862700, “An all-to-all approach to the identification of sequence-specific readers for epigenetic DNA modifications on cytosine”
# How the values were obtained:
# Assay in all cases: DAPPL (digital affinity profiling via proximity ligation, sequencing); 10 mM Tris-HCl pH 7.5, 50 mM NaCl, 1 mM DTT, 4% glycerol, room temperature, 30 min; GST-TFs on glutathione beads, 16-mer random dsDNA library, 0.1% formaldehyde crosslink after washing; high values mean tight binding
# Conditions in all cases: protein: recombinant; tags: N-terminal GST; dsDNA, one strand shown
# [1] = molecular target: T1, FLI1 (Homo sapiens, UniProt Q01543 1-452)
# T1 sequence: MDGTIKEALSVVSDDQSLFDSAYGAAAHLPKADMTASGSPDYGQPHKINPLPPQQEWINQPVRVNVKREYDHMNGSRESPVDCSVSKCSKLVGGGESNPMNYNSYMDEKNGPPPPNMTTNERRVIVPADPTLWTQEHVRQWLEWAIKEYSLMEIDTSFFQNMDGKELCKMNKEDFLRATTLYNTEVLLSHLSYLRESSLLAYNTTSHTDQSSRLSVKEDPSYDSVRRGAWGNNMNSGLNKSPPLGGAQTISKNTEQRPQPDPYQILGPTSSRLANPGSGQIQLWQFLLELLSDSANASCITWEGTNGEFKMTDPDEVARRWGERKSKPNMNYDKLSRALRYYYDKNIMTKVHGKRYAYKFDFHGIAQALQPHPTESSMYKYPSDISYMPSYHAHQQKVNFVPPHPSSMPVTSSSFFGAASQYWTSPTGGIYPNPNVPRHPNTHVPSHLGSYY
# Method in brief: (§1)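 Human transcription factors fused to GST were expressed in yeast, captured on glutathione beads, given DNA barcodes and pooled with a GST-only negative control. Pools were incubated with 200 nmole of a 16-mer random double-stranded DNA library in Tris/NaCl/DTT/glycerol buffer at room temperature for 30 min. They were then washed, crosslinked with 0.1% formaldehyde, proximity-ligated (BsaI/T4 ligase, 1 h, 37 °C), PCR-amplified and sequenced on an Illumina NextSeq500. Binding signal is each 6-mer's read frequency for a factor divided by its frequency for the GST control.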
# [2] = molecular target: T2, ELK1 (Homo sapiens, UniProt P19419 1-428)
# T2 sequence: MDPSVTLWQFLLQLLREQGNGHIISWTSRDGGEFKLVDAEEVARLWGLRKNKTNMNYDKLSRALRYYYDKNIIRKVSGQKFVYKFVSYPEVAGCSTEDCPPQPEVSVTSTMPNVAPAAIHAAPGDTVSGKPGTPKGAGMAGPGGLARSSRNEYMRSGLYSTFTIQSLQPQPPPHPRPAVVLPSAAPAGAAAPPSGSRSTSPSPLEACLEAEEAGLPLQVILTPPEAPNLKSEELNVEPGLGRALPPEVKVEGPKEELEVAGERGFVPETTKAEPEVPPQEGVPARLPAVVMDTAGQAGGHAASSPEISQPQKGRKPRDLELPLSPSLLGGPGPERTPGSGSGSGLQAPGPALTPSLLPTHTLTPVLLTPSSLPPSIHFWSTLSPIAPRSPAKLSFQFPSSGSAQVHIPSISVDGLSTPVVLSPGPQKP
# Method in brief: as §1
# [3] = molecular target: T3, GABPA (Homo sapiens, UniProt Q06546 1-454)
# T3 sequence: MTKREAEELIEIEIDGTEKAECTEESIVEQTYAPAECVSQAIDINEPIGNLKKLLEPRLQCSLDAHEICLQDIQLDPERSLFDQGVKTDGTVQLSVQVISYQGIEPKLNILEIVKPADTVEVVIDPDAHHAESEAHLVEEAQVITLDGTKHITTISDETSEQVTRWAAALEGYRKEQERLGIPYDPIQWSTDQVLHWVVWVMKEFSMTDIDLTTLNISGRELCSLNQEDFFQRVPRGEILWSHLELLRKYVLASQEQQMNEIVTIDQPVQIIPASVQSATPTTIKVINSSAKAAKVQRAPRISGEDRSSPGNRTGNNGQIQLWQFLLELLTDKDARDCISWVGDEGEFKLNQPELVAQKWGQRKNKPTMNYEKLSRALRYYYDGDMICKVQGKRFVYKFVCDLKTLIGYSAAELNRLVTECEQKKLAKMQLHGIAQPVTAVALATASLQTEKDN
# Method in brief: as §1
# [4] = molecular target: T4, ERG (Homo sapiens, UniProt P11308 1-479)
# T4 sequence: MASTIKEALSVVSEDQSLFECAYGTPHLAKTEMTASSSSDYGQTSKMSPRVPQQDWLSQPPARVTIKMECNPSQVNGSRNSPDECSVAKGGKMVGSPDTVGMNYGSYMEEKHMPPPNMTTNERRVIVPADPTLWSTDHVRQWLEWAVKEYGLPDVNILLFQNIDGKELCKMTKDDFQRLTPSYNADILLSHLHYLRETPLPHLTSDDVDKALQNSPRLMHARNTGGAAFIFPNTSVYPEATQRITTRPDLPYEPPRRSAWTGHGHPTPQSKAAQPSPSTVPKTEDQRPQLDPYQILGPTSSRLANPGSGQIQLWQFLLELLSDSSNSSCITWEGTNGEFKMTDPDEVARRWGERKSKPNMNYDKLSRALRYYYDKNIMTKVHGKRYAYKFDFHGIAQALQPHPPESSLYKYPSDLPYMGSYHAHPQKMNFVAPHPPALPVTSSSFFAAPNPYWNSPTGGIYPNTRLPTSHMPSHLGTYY
# Method in brief: as §1
# [5] = molecular target: ELF1 (Homo sapiens, UniProt P32519 1-619)
# ELF1, sequence (P32519 whole entry): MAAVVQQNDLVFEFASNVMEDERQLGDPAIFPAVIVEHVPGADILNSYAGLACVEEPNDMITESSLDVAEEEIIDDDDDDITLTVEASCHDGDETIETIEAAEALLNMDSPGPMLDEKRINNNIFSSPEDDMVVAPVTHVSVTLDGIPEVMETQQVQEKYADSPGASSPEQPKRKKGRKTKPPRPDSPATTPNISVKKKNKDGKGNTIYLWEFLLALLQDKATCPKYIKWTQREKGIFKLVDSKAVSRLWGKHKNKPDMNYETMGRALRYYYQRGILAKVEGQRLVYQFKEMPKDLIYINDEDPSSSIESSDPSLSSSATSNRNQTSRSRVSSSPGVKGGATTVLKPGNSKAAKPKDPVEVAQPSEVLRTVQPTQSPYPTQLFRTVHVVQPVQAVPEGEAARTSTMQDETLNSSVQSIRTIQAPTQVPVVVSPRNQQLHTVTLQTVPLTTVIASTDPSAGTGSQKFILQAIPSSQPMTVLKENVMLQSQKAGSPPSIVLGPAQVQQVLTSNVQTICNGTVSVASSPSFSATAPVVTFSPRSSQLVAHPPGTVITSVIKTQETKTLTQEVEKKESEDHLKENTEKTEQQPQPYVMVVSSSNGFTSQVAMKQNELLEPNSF
# Method in brief: as §1
# [6] = molecular target: T5, EHF (Homo sapiens, UniProt Q9NZC4 1-300)
# T5 sequence: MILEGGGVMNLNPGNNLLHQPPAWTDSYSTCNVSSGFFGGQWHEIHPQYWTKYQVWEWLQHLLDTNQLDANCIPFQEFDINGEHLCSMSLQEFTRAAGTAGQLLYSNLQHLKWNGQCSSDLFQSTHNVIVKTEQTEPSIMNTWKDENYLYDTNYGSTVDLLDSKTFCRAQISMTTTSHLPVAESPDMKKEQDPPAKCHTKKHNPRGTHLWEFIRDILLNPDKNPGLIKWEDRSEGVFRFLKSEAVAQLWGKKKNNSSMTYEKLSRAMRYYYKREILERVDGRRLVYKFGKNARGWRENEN
# Method in brief: as §1
# [7] = molecular target: SPI1 (Homo sapiens, UniProt P17947 1-270)
# Method in brief: as §1
# [8] = molecular target: SPIB (Homo sapiens, UniProt Q01892 1-262)
# SPIB, sequence (Q01892 whole entry): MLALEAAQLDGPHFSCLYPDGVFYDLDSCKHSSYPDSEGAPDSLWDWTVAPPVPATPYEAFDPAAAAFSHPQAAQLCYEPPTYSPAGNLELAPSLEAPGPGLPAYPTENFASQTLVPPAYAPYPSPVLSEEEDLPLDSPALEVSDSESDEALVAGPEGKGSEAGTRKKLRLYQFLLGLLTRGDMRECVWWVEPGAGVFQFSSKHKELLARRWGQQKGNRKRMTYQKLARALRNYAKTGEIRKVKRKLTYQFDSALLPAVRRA
# Method in brief: as §1
# [9] = molecular target: T6, ELK3 (Homo sapiens, UniProt P41970 1-407)
# T6 sequence: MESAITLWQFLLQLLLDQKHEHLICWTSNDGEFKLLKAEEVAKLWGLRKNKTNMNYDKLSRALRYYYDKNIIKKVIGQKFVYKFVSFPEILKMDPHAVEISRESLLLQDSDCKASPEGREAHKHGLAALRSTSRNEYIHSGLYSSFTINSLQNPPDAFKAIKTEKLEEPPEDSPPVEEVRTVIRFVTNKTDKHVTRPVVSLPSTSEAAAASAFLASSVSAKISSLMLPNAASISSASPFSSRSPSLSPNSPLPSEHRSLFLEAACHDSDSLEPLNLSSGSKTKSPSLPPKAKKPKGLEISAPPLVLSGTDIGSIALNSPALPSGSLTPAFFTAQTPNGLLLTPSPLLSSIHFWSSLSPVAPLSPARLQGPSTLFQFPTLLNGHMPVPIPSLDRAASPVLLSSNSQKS
# Method in brief: as §1
sequence,measurement,setting,value
CTTCAG,binding signal,[1],"1.34 fold enrichment (6-mer frequency, TF over GST control)"
same,binding signal,[2],"1.25 fold enrichment (6-mer frequency, TF over GST control)"
same,binding signal,[3],"1.3 fold enrichment (6-mer frequency, TF over GST control)"
same,binding signal,[4],"1.32 fold enrichment (6-mer frequency, TF over GST control)"
same,binding signal,[5],"1.36 fold enrichment (6-mer frequency, TF over GST control)"
same,binding signal,[6],"1.34 fold enrichment (6-mer frequency, TF over GST control)"
same,binding signal,[7],"1.29 fold enrichment (6-mer frequency, TF over GST control)"
same,binding signal,[8],"1.28 fold enrichment (6-mer frequency, TF over GST control)"
same,binding signal,[9],"1.34 fold enrichment (6-mer frequency, TF over GST control)"
